Results taken from PubChem BioAssay (NCI).
Compounds without any hit were thinned out: in the full panel of roughly 83,000, 20% have a hit.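 Values shown are percent growth following 48 h exposure of cells in 96-well plates to a single concentration of compound; below 10 was considered active.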 Active and inactive are the calls of the source.

Experiments:
Assay in all cases: NCI-60 one-dose screen, 48 h (100 = growth as untreated, 0 = no growth, -100 = all killed)
Conditions in all cases: 10 µM unless noted
[1] = system: HCT-15 colon
[2] = system: HT29 colon
[3] = system: SNB-75 CNS
[4] = system: SNB-19 CNS
[5] = system: U251 CNS
[6] = system: PC-3 prostate
[7] = system: SK-MEL-5 melanoma
[8] = system: UACC-62 melanoma
[9] = system: LOX IMVI melanoma
[10] = system: SK-MEL-28 melanoma
[11] = system: SK-MEL-2 melanoma
[12] = system: EKVX NSCLC
[13] = system: SN12C renal
[14] = system: UO-31 renal
[15] = system: TK-10 renal
[16] = system: ACHN renal
[17] = system: CAKI-1 renal
[18] = system: A498 renal
[19] = system: CCRF-CEM leukemia
[20] = system: MOLT-4 leukemia

Measured: growth

N#CC1=C(N)Oc2c(sc3c(Br)cccc23)C1c1ccc(F)cc1 (stereo not given)
active: [2] 1.78% | [20] 5.38%
inactive: [1] 10.3% | [3] 34.3% | [4] 47.8% | [5] 21.4% | [6] 23.6% | [7] 23.6% | [8] 26.4% | [9] 27.4% | [10] 57.6% | [11] 37% | [12] 45.6% | [13] 27.4% | [14] 34.4% | [15] 43.1% | [16] 30.7% | [17] 46.6% | [18] 17.8% | [19] 18.4%

O=C(CSc1nc2ccc([N+](=O)[O-])cc2[nH]1)Nc1ccc(F)cc1
inactive: [1] 64.9% | [2] 71.6% | [3] 51.1% | [4] 69.2% | [5] 45.7% | [6] 54.9% | [7] 32.5% | [8] 25.1% | [9] 64.8% | [10] 61.8% | [11] 63.6% | [12] 56.5% | [13] 55.6% | [14] 38.2% | [15] 77.1% | [16] 68.5% | [17] 45.5% | [18] 29.5% | [19] 53.3% | [20] 54.2%

N#Cc1c(-c2ccc(Cl)cc2)nc(SCC(=O)NC2=NN=C(c3ccccc3)CS2)[nH]c1=O
inactive: [1] 72.4% | [2] 104% | [3] 80.5% | [4] 85.8% | [5] 77.3% | [6] 78.6% | [7] 84.2% | [8] 75.1% | [9] 69.5% | [10] 76.3% | [11] 82.9% | [12] 86.2% | [13] 97.4% | [14] 71.2% | [15] 119% | [16] 88.9% | [17] 77% | [18] 97.6% | [19] 63.8% | [20] 90.4%

O=C1N[C@@H]2NC(=[N+]3CCOCC3)N[C@@H]2N1
inactive: [1] 104% | [2] 110% | [3] 94.5% | [4] 96% | [5] 97.2% | [6] 106% | [7] 101% | [8] 90.1% | [9] 98.3% | [10] 101% | [11] 118% | [12] 102% | [13] 97.8% | [14] 87.3% | [15] 103% | [16] 104% | [17] 91.5% | [18] 98.3% | [19] 108% | [20] 103%

CC1Cc2c(Cl)ncnc2N(C)c2ccc(F)cc21 (stereo not given)
inactive: [1] 106% | [2] 90.6% | [3] 59.8% | [4] 104% | [5] 89.7% | [6] 87.5% | [7] 76.9% | [8] 99.6% | [9] 92.3% | [10] 86.5% | [11] 110% | [12] 87.6% | [13] 106% | [14] 79.6% | [15] 98.9% | [16] 103% | [17] 91% | [18] 101% | [19] 95.6% | [20] 89.2%

O=C(Cn1c(=O)sc2nc3ccccc3nc21)Nc1ncc(Cc2cccc(Cl)c2Cl)s1
inactive: [1] 98.7% | [2] 107% | [3] 74.6% | [4] 93.4% | [5] 94.9% | [6] 87.9% | [7] 99.9% | [8] 79.1% | [9] 94.6% | [10] 120% | [11] 103% | [12] 75.1% | [13] 92.2% | [14] 65.5% | [15] 95.5% | [16] 100% | [17] 71.7% | [18] 113% | [19] 99.8% | [20] 99.8%

O=c1c2cc(-c3ccccc3)sc2nc2sc(-c3ccccc3)nn12
inactive: [1] 103% | [2] 93.3% | [3] 113% | [4] 102% | [5] 92.1% | [6] 95.1% | [7] 100% | [8] 109% | [9] 107% | [10] 107% | [11] 107% | [12] 97.4% | [13] 104% | [14] 94.2% | [15] 84% | [16] 117% | [17] 102% | [18] 61.3% | [19] 104% | [20] 102%

O=C1CNC(c2ccccc2)C(c2ccccc2)N1 (stereo not given)
inactive: [1] 104% | [2] 85.2% | [3] 75.8% | [4] 100% | [5] 97.5% | [6] 81.6% | [7] 104% | [8] 96.6% | [9] 92.1% | [10] 171% | [11] 94.7% | [12] 102% | [13] 99.8% | [14] 109% | [15] 103% | [16] 98.5% | [17] 81.2% | [18] 74.7% | [19] 69.9% | [20] 104%

COc1ccc2[nH]cc(C(c3cc(F)cc(F)c3)c3c[nH]c4ccc(OC)cc34)c2c1
inactive: [1] 65.2% | [2] 81.5% | [3] 85.9% | [4] 82.9% | [5] 86.8% | [6] 50.2% | [7] 91.7% | [8] 85.5% | [9] 67.3% | [10] 105% | [11] 62.5% | [12] 88.4% | [13] 87.3% | [14] 44.2% | [15] 124% | [16] 82.9% | [17] 101% | [18] 77.8% | [19] 60.1% | [20] 37.4%

COC(=O)c1c2c(c(C)[n+]([O-])c1C)C(=O)C=C(NCc1ccc(Br)cc1)C2=O
active: [1] -63% | [2] -5.46% | [3] -98.6% | [4] -87.2% | [5] -41% | [6] -11.1% | [7] -97.5% | [8] -59.5% | [9] -75.7% | [10] -39.6% | [11] -54% | [12] -85.3% | [13] -77.7% | [14] -85.8% | [15] 2.5% | [16] -73.2% | [17] -25.7% | [18] -86.4% | [19] -12.6% | [20] -21.7%

O=[N+]([O-])c1ccc(-c2nc(N3CCOCC3)c3c4c(sc3n2)CCCC4)cc1
inactive: [1] 97.8% | [2] 94.8% | [3] 76.6% | [4] 115% | [5] 102% | [6] 101% | [7] 94.1% | [8] 85.1% | [9] 86% | [10] 111% | [11] 95.6% | [12] 93.8% | [13] 106% | [14] 67.2% | [15] 105% | [16] 96.2% | [17] 76.5% | [18] 109% | [19] 101% | [20] 86.4%

CC[C@@H](C(=O)[C@@H](C)[C@@H](O)[C@H](C)[C@@H]1O[C@@H]([C@@H](CC)C(=O)NCCc2ccc(F)cc2)CC[C@@H]1C)C1O[C@]2(C=CC(=O)[C@]3(CC[C@@](C)([C@H]4CC[C@](O)(CC)[C@H](C)O4)O3)O2)[C@H](C)C[C@@H]1C (stereo not given in full)
active: [6] 8.72% | [16] 9.48%
inactive: [1] 29.1% | [2] 47.2% | [3] 20.8% | [4] 26.2% | [5] 28.4% | [7] 24.6% | [8] 26.7% | [9] 52.8% | [10] 58.2% | [11] 53% | [12] 29.6% | [13] 37.7% | [14] 19.2% | [15] 16.6% | [17] 14.2% | [18] 34.6% | [19] 40.1% | [20] 19.2%

O=S(=O)(NCCCNc1nccc(-c2c(-c3ccc(F)c(O)c3)nc3occn23)n1)c1ccccc1
inactive: [1] 103% | [2] 73.6% | [3] 96.8% | [4] 113% | [5] 99.7% | [6] 79.1% | [7] 63% | [8] 10.7% | [9] 39.6% | [10] 24.7% | [11] 31.9% | [12] 101% | [13] 79.1% | [14] 75% | [15] 122% | [16] 70.1% | [17] 96.5% | [18] 101% | [19] 79.1% | [20] 78.2%

COc1ccc(-c2ccc3cnc4sc(-c5ccc(OC)cc5)nc4c3n2)cc1
inactive: [1] 97.6% | [2] 100% | [3] 85.8% | [4] 98.4% | [5] 94.4% | [6] 70.3% | [7] 85.2% | [8] 98.8% | [9] 87% | [10] 107% | [11] 96.2% | [12] 68.6% | [13] 103% | [14] 61.7% | [15] 142% | [16] 89.8% | [17] 96% | [18] 63.4% | [19] 102% | [20] 85.9%

CCN1C(=O)N(CC)C2C1NN=c1s/c(=C\c3ccc(Cl)cc3Cl)c(=O)n12 (stereo not given)
active: [1] 9.51% | [2] 2.8% | [7] -20.8% | [19] 9.4%
inactive: [3] 19.7% | [4] 27.9% | [5] 11% | [6] 24.6% | [8] 28.9% | [9] 18.3% | [10] 66.1% | [11] 45.7% | [12] 50.1% | [13] 21.5% | [14] 35.9% | [15] 67.7% | [16] 26.7% | [17] 21.1% | [18] 16.9% | [20] 12.9%
